# Laboratory results published in the supplement of paper PMC10849652.
# Targets with a hit are over-represented here; the source holds about 7,900 in all. About 0.6% of all pairs of compound and target were hits. A number with no mark means an inactive call.
# Tests used:
# Experiment in all cases: log2 fold change, soluble protein after heating vs DMSO (PISA); higher = thermal stabilisation; K562 cells, 10 uM, 30 min; active = over 0.2 and 3.5 SD of the protein, either way, in both replicates (recomputed)
# [1] = compound: C#Cc1cccc(Nc2ncnc3cc(OCCOC)c(OCCOC)cc23)c1 [erlotinib]
# Procedure, shortened: (§1)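 For each measurement, 10 μM compound was applied for 30 min to K562 cells at 2×10^6 cells/mL. Aliquots were heated for 3 min across 48°C-58°C, pooled, and extracted in PBS with 0.5% NP-40 at 4°C; the supernatant after 21,000xg for 90 min was soluble protein. This was quantified by TMTpro 16plex LC-MS/MS with channel sums equalised, and thermal stability was reported relative to control samples from duplicates, on a log2 fold-change scale.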
# [2] = compound: C/C(=N\NC(=O)C1=CC(=CC=C1)S(=O)(=O)N2CCOCC2)/C3=C(C=CC(=C3)Cl)O
# Procedure, shortened: as §1
# [3] = compound: C1=CC(=C(C=C1Cl)C2=NC3=NC=CN=C3C(=N2)NC4=CC=NC=C4)F
# Procedure, shortened: as §1
# [4] = compound: C1=CC(=CC=C1C2=NC3=C(N2)C=C(C=C3)C(=O)N)OC4=CC=C(C=C4)Cl
# Procedure, shortened: as §1
# [5] = compound: C1=CC2=C(C=CC(=C2)/C=C\3/C(=O)NC(=NCC4=CC=CS4)S3)N=C1
# Procedure, shortened: as §1
# [6] = compound: C1=CC2=NC=CN=C2C=C1/C=C/3\C(=O)NC(=O)S3
# Procedure, shortened: as §1
# [7] = compound: C1=CC=C(C=C1)C2=NC(=C(N2)C3=CC=NC=C3)C4=CC(=C(C=C4)Cl)O
# Procedure, shortened: as §1
# [8] = compound: C1=CC=C2C(=C1)C3=NNC4=CC=CC(=C43)C2=O
# Procedure, shortened: as §1
# [9] = compound: C1CCN(C1)C(=O)NC2=CC=CC(=C2)NC3=NC=C(C(=N3)NCCC4=CN=CN4)Br
# Procedure, shortened: as §1
# [10] = compound: C1CN(CCC1(CC2=CC=C(C=C2)Cl)N)C3=NC=NC4=C3C=CN4
# Procedure, shortened: as §1
# [11] = compound: C1COCCN1CCN2C3=CC=CC=C3N=C2NC(=O)C4=CC(=CC=C4)[N+](=O)[O-] [IRAK-1-4 Inhibitor I]
# Procedure, shortened: as §1
# [12] = compound: C=CC(=O)N1CCC[C@@H](n2nc(-c3ccc(Oc4ccccc4)cc3)c3c(N)ncnc32)C1 [ibrutinib]
# Procedure, shortened: as §1
# [13] = compound: CC(=O)c1cnc2ccc(-c3cc(Cl)c(O)c(Cl)c3)nc2c1N[C@H]1CC[C@H](CN(C)C)CC1
# Procedure, shortened: as §1
# [14] = compound: CC(C)(C)Cn1c(N)nc2ccc(-c3[nH]c(C(C)(C)C)nc3-c3ccc(F)cc3)nc21 [ralimetinib]
# Procedure, shortened: as §1
# [15] = compound: CC(C)(O)CC(=O)NCCn1ccc2ncnc(Nc3ccc(Oc4cccc(C(F)(F)F)c4)c(Cl)c3)c21
# Procedure, shortened: as §1
# [16] = compound: CC(C)C1=C2N=C(C=C(N2N=C1)NCC3=CC=CC=C3)NCCCCCCN
# Procedure, shortened: as §1
# [17] = compound: CC(C)C[C@@H](C=O)NC(=O)[C@H](CC(C)C)NC(=O)[C@H](CC(C)C)NC(=O)OCc1ccccc1
# Procedure, shortened: as §1
# [18] = compound: CC(C)N(C[C@H]1O[C@@H](n2cnc3c(N)ncnc32)[C@H](O)[C@@H]1O)[C@H]1C[C@@H](CCc2nc3cc(C(C)(C)C)ccc3[nH]2)C1 [pinometostat]
# Procedure, shortened: as §1
# [19] = compound: CC1=C(C(CC(=O)N1)C2=CC=C(C=C2)C(F)(F)F)C(=O)NC3=C(C=C4C(=C3)C=NN4)F
# Procedure, shortened: as §1
# [20] = compound: CC1=C(C2=C(C=C1)C(=O)C3=CC=CC=C3N2CCCN)C
# Procedure, shortened: as §1
# Chain of UniProt P69905 (P69905 whole entry, looked up): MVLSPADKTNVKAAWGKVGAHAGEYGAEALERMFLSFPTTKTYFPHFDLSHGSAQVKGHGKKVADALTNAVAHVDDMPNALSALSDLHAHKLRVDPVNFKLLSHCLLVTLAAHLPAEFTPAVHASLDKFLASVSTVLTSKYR
# Chain of UniProt Q5JWF2 (Q5JWF2 whole entry, looked up): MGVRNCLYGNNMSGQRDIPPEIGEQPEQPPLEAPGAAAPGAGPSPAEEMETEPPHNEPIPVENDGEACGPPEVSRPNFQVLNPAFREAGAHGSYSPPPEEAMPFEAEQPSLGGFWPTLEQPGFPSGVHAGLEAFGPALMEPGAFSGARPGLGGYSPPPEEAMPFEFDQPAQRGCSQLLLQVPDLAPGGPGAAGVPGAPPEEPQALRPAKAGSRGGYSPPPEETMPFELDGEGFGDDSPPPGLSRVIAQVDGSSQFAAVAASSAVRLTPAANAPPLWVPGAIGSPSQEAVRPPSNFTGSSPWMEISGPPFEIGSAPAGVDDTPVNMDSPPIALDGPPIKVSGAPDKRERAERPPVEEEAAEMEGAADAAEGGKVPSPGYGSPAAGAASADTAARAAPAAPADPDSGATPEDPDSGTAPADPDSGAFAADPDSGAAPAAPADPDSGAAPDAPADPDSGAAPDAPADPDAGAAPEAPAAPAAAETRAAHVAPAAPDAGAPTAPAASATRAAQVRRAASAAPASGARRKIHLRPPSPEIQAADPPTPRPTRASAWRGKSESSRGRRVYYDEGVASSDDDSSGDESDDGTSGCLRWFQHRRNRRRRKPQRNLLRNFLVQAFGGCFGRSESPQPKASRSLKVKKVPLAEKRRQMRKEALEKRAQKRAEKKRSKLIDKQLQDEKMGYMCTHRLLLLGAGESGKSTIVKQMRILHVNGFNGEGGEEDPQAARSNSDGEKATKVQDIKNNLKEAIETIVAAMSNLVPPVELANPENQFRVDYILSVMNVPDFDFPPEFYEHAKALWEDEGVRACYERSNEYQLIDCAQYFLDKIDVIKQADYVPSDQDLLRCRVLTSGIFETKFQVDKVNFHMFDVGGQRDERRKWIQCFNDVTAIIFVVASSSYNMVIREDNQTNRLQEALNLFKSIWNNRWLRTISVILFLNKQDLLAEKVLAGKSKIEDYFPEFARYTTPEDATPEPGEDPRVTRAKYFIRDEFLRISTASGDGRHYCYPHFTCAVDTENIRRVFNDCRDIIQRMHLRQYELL
# Chain of UniProt Q9NVI1 (Q9NVI1 whole entry, looked up): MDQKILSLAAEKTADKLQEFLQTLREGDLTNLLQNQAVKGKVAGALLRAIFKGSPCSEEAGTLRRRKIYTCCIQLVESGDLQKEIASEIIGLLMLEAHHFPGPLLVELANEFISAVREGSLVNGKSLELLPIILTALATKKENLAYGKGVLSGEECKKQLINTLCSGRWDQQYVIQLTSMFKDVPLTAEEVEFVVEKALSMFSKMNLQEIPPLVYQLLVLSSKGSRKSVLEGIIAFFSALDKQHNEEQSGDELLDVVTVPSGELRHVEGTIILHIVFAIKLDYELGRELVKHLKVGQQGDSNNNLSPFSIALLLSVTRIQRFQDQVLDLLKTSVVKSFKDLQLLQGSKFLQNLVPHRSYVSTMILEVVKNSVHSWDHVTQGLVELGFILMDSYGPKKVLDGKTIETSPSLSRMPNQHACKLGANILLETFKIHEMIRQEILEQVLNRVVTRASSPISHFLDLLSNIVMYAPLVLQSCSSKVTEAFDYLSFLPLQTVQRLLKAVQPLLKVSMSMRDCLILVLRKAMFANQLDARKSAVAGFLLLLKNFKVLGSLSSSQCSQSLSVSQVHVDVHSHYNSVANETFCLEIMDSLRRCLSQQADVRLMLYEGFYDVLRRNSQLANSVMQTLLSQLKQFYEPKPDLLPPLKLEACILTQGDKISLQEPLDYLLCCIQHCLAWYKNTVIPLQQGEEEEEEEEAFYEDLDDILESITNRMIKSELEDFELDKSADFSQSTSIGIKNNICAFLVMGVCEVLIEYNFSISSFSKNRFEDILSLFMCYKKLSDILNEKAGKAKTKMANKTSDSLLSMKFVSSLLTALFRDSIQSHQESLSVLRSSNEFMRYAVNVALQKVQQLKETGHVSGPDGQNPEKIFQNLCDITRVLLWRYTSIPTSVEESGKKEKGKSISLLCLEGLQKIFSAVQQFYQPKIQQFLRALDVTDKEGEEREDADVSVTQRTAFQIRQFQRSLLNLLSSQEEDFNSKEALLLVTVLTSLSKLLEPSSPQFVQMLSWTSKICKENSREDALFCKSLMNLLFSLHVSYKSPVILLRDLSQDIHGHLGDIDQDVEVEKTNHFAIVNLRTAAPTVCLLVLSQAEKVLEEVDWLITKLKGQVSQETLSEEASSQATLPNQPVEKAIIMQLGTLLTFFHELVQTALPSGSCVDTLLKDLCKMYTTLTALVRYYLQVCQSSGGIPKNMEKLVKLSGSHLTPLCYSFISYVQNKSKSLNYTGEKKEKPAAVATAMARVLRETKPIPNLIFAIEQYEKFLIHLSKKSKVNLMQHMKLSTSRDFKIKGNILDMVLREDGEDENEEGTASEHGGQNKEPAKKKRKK
# Chain of UniProt Q9UKD1 (Q9UKD1 whole entry, looked up): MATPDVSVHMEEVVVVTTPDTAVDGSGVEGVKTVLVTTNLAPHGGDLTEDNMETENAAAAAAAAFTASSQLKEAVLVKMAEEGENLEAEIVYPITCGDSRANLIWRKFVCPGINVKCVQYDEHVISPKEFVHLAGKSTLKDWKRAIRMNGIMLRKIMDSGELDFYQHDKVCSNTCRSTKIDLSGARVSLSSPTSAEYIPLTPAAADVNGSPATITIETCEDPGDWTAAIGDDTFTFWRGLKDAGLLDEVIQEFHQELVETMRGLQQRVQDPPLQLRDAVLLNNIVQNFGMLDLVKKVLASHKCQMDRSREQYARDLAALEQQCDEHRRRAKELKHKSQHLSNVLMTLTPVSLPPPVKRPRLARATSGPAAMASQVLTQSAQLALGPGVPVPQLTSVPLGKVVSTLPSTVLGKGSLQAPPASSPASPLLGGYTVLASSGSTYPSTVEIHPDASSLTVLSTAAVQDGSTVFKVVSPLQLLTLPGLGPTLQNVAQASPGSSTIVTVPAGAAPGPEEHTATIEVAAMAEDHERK
# Chain of UniProt P78417 (P78417 whole entry, looked up): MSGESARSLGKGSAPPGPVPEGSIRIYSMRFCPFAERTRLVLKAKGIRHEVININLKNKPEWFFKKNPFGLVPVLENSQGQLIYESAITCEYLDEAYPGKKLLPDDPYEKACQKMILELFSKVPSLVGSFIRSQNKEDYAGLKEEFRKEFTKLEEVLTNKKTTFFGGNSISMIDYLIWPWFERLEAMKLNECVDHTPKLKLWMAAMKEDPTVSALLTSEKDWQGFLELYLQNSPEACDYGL
# Chain of UniProt Q13889 (Q13889 whole entry, looked up): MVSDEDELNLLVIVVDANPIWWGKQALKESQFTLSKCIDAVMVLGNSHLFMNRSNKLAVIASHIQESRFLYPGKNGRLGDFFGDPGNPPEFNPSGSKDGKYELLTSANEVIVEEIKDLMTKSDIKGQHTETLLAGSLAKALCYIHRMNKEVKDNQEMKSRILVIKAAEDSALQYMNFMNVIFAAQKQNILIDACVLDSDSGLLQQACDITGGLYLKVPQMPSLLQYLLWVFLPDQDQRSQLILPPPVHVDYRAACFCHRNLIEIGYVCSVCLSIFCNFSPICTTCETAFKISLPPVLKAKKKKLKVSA
# Chain of UniProt P31150 (P31150 whole entry, looked up): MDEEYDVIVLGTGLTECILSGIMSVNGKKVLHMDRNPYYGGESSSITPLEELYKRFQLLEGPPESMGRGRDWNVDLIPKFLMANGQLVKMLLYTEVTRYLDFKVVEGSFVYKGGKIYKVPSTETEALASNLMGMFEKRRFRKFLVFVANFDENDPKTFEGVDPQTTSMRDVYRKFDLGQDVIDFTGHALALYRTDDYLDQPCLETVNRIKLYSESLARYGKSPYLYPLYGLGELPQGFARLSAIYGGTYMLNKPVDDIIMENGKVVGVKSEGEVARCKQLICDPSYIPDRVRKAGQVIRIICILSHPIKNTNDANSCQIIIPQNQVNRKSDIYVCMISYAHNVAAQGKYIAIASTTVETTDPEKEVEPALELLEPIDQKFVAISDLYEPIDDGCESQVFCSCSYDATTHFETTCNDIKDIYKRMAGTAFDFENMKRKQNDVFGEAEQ
# Chain of UniProt Q86UX7 (Q86UX7 whole entry, looked up): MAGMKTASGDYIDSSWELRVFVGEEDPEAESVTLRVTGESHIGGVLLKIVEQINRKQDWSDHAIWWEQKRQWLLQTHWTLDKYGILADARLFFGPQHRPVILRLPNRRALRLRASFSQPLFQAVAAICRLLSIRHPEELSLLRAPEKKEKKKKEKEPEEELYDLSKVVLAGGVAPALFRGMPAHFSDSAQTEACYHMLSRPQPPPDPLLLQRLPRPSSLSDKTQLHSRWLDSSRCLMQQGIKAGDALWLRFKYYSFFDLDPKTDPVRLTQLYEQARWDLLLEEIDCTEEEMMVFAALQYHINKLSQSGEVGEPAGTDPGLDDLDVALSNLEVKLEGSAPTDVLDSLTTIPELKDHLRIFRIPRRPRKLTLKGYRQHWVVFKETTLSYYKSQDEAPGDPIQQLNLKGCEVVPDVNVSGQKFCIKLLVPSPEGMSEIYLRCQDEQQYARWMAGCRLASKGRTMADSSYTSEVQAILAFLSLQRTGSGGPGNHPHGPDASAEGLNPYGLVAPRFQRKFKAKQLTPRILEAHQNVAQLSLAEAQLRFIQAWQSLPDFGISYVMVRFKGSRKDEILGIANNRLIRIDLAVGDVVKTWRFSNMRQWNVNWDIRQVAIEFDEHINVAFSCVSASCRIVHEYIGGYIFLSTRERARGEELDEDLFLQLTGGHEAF
# Chain of UniProt P52657 (P52657 whole entry, looked up): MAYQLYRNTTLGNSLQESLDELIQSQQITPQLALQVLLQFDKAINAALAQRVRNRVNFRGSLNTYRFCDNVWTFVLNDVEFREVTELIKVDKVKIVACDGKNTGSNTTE
Target,log2 fold change [1],log2 fold change [2],log2 fold change [3],log2 fold change [4],log2 fold change [5],log2 fold change [6],log2 fold change [7],log2 fold change [8],log2 fold change [9],log2 fold change [10],log2 fold change [11],log2 fold change [12],log2 fold change [13],log2 fold change [14],log2 fold change [15],log2 fold change [16],log2 fold change [17],log2 fold change [18],log2 fold change [19],log2 fold change [20]
FKBP7 (UniProt Q9Y680),-0.027,-0.027,0.005,0.037,0,0.081,-0.037,-0.042,0.039,0.048,0.018,0.033,-0.031,-0.033,0.017,0.055,-0.005,-0.059,-0.029,-0.022
FBL (UniProt P22087),0.06,-0.153,-0.566 (active),0.013,-0.102,0.13,-0.099,-0.091,0.054,-0.117,-0.094,0.048,-0.03,0.17,0.146,0.199,0.184,0.319,-0.031,0.206
FERMT3 (UniProt Q86UX7),0.019,0.076,0.091,-0.003,0.028,0.02,0.011,0.008,-0.006,0.012,-0.019,-0.036,-0.039,0.01,-0.048,-0.091,-0.022,-0.002,-0.009,0.003
GSTO1 (UniProt P78417),-0.009,0.007,0.065,-0.001,0.006,0.278 (active),0.095,0.031,-0.005,0.008,0.073,-0.029,0.006,0.021,-0.029,0.066,-0.045,-0.047,0.021,0.021
GNAS (UniProt Q5JWF2),0.001,0.042,-0.032,0.043,0.026,0.021,0.02,0.011,-0.011,0.043,-0.04,0.001,-0.059,0.009,0.022,0.041,-0.009,0,-0.059,0.073
FANCI (UniProt Q9NVI1),0.083,0.026,0.056,0.062,0.142,0.008,0.053,-0.019,-0.028,-0.006,-0.043,-0.082,-0.148,-0.008,-0.146,-0.377 (active),-0.136,0.006,-0.038,-0.098
GNL1 (UniProt P36915),0.044,0.046,0.048,-0.028,0.037,-0.004,0.074,0,0.035,-0.055,0.07,0.037,0.046,0.011,-0.063,-0.03,-0.014,-0.006,-0.037,-0.086
HBA1 (UniProt P69905),-0.058,0.048,0.215,0.063,0.104,0.023,0.123,-0.026,-0.105,0.031,0.002,0.007,-0.03,-0.037,-0.035,0.094,-0.056,0.025,-0.019,0.127
GTF2A2 (UniProt P52657),-0.057,0.048,0.089,-0.005,0.132,0.038,-0.002,-0.02,0.008,0.07,0.013,-0.028,-0.002,-0.078,-0.026,0.051,-0.019,-0.064,0.016,-0.357 (active)
GMEB2 (UniProt Q9UKD1),0.003,0.039,0.168,0.004,-0.009,0.047,-0.022,-0.117,-0.105,0.024,-0.021,0.061,-0.022,0.018,-0.158,0.006,-0.128,0.145,0.004,-0.367 (active)
GTF2H3 (UniProt Q13889),-0.002,0.041,-0.115,0.051,0.027,-0.017,0.014,0.012,-0.004,0.044,-0.06,0.056,0.063,0.049,0.006,0.011,0,0.06,-0.074,0.02
GDI1 (UniProt P31150),-0.009,0.025,0.03,0.014,0.007,0.007,-0.021,-0.001,0.015,0.008,0.034,0.018,-0.027,-0.057,0.009,0.04,-0.012,-0.008,-0.022,0.011
HDAC7 isoform 5 (UniProt Q8WUI4),0.025,0.057,-0.08,0.007,-0.126,-0.008,-0.037,-0.171,-0.056,0.025,0.094,-0.007,-0.561 (active),-0.123,-0.031,0.108,0.036,0.035,0.029,0.065
HSPA8 (UniProt E9PK54),-0.008,0,-0.346,0.032,0,0.034,-0.211,-0.095,-0.056,-0.158,-0.051,-0.012,0.015,-0.161,0.058,0.141,0.074,0.001,0.017,-0.262
GTPBP6 (UniProt O43824),-0.091,-0.017,-0.137,0.01,0.041,0.066,-0.036,-0.05,0.06,0.027,-0.043,-0.081,0.028,0.039,0.111,0.204,0.024,0.062,0.112,0.013
